Results on nine molecules are retold here after PubChem BioAssay (NCI).

Assay in all cases: NCI-60 one-dose screen, 48 h (100 = growth as untreated, 0 = no growth, -100 = all killed)
Holding throughout (details): 10 µM unless noted

For assay [1], the system named is HT29 colon.
The test system of assay [2] is SNB-75 CNS.
The test system of assay [3] is SNB-19 CNS.
The subject of assay [4] is U251 CNS.
The subject of assay [5] is PC-3 prostate.
Assay [6] has as its system UACC-62 melanoma.
Assay [7] deals with LOX IMVI melanoma.
For assay [8], the system named is SK-MEL-28 melanoma.
The test system of assay [9] is SK-MEL-2 melanoma.
Assay [10] has as its system EKVX NSCLC.
Assay [11] relates to SN12C renal.
Assay [12] concerns UO-31 renal.
In assay [13] the test system is TK-10 renal.
In assay [14] the test system is ACHN renal.
The subject of assay [15] is CAKI-1 renal.
For assay [16], the system named is A498 renal.
Assay [17] relates to MOLT-4 leukemia.
The subject of assay [18] is SR leukemia.
Assay [19] deals with CCRF-CEM leukemia.

SMILES strings stand for the structures. About 83,000 compounds went through this panel and 20% of them were active in at least one assay; those are over-represented in the sample as a whole.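 For each line, cells grew in 96-well plates with the test compound present at a single concentration for 48 hours.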 Unmarked numbers belong to inactive results. The source made the active and inactive calls. How the source made its calls: active means growth percent below 10; inactive means the rest.

Take `CCCCCCCCSc1ncnc2c1ncn2CO`: the growth in [1] was 91%; in assay [2], 75.1%; in assay [3] it was 94.7%; in assay [4], 74.7%; in assay [5], 75.6%; in assay [6], 92.8%. For the same molecule, the growth was 80.1% in assay [7]; 101% in assay [8]; 95.8% in assay [9]; 55.5% in assay [10]; 76.4% in [11]; 86.6% in assay [12]. In addition, the growth was 89.9% in assay [13]; 81% in assay [14]; 72.6% in [15]; 106% in assay [16]; 85.8% in assay [17]; 115% in [18].
On to `O=C(OC[C@H]1O[C@H](OC(=O)c2cc(O)c(O)c(OC(=O)c3cc(O)c(O)c(O)c3)c2)[C@H](OC(=O)c2cc(O)c(O)c(OC(=O)c3cc(O)c(O)c(O)c3)c2)[C@@H](OC(=O)c2cc(O)c(O)c(OC(=O)c3cc(O)c(O)c(O)c3)c2)[C@@H]1OC(=O)c1cc(O)c(O)c(OC(=O)c2cc(O)c(O)c(O)c2)c1)c1cc(O)c(O)c(OC(=O)c2cc(O)c(O)c(O)c2)c1`, for which the growth in [1] was 33.5%; in [2] it was 53.6%; in assay [3] it was 36.6%; in [4], 22.3%; in assay [5], 38%; in assay [6], 10.6%. For the same molecule, the growth was 7.17% (active) in assay [7]; 78.6% in [8]; 80.4% in assay [9]; 37.4% in [10]; 31.6% in assay [11]; 22.1% in assay [12]. For the same molecule, the growth in assay [13] is 43.4%; in assay [14] it was 24.6%; in assay [15], 19.6%; in assay [16], 35.6%; in [19], 24%; in assay [17], 26.3%.
As to `C/C(=C\CCc1ccsc1)CC/C=C(\C)CCCN1CCN(CCO)CC1`, the growth is -34.4% (active) in [1]; 42.7% in assay [2]; 64% in [3]; 6.55% (active) in assay [4]; 55.3% in [5]; -73.9% (active) in assay [6]. Also, the growth was 58.1% in [8]; 55.2% in [11]; 62.1% in [12]; 40% in [13]; 50.6% in [14]; 77.6% in assay [15]. Moreover, the growth in assay [16] was 39.2%; in assay [19], 24.1%; in assay [17], 2.14% (active); in assay [18], -29.1% (active).
Take `CCn1c2c(c3ccccc31)SC1c3cccn3CCN1C2=S` (stereo not drawn): the growth was 90.2% in assay [1]; 79.6% in assay [2]; 95.8% in [3]; 93.8% in assay [4]; 89.1% in [5]; 81% in assay [6]. Moreover, the growth in assay [7] is 96.8%; in assay [8], 110%; in [9], 89.9%; in assay [10] it was 107%; in assay [11], 98.3%; in assay [12], 84.9%. Further, the growth was 89% in assay [13]; 99.1% in assay [14]; 88.3% in assay [15]; 115% in [16]; 81.2% in [19]; 88.8% in [17]. In addition, the growth in assay [18] was 109%.
Regarding `CN(C)c1ccc2[nH]c3c(C(N)=O)cc(=O)c(=O)c=3oc2c1`, the growth in assay [1] is 127%; in [2], 52.7%; in [3], 74.4%; in assay [4], 35.4%; in assay [5], 59.3%; in assay [6] it was 62.6%. For the same molecule, the growth was 8.85% (active) in [7]; 85.8% in [8]; 85.4% in assay [9]; 100% in assay [10]; 54.5% in [11]; 56.3% in [12]. Further, the growth was 111% in [13]; 29.7% in assay [14]; 83.2% in assay [15]; 87.7% in assay [16]; 11.9% in [19]; 9.08% (active) in assay [17]. Besides, the growth in assay [18] was 31%.
On to `CCOc1nc(-c2ccccc2)cc2c(O)c(-c3nnco3)[nH]c(=O)c12`, for which the growth in assay [1] is 69%; in [2], 55.2%; in assay [3], 72.1%; in assay [4], 32.7%; in assay [5], 43.4%; in assay [6], 56.9%. Moreover, the growth in assay [8] is 76.1%; in assay [11], 47.2%; in [12], 29.1%; in [13], 31.8%; in assay [14] it was 52.3%; in assay [15], 34.6%. Further, the growth is 45.3% in [16], 15.7% in assay [19], 30% in assay [17] and 21.3% in assay [18].
`CCCCc1nc(Cl)c(CO)n1Cc1ccc(-c2ccccc2-c2nn[nH]n2)cc1`: the growth in [1] is 108%; in [2], 101%; in assay [3], 110%; in [4], 97.9%; in [5] it was 93.2%; in assay [6] it was 102%. Besides, the growth was 100% in assay [7]; 114% in [8]; 125% in assay [9]; 88.1% in [10]; 99.3% in assay [11]; 82.2% in assay [12]. For the same molecule, the growth in [13] is 108%; in assay [14] it was 107%; in [15], 90.5%; in assay [16], 119%; in assay [19], 113%; in assay [17], 100%.
Consider `C/C(=C\CCc1ccsc1)CC/C=C(\C)CCCN1CCC(CO)CC1`, for which the growth was -42.6% (active) in assay [1]; 41.1% in assay [2]; 52.6% in assay [3]; -3.53% (active) in [4]; 41.2% in [5]; -83.4% (active) in assay [6]. For the same molecule, the growth in assay [8] is 9.39% (active); in assay [11], 51.5%; in assay [12], 23.4%; in assay [13] it was 22.6%; in [14] it was 44%; in assay [15], 45.3%. The growth in assay [16] is 25.5%; in assay [19] it was 2.24% (active); in assay [17] it was -22.2% (active); in assay [18], -44.8% (active).
With `NS(=O)(=O)c1ccc(NC2=C(Cl)C(=O)c3ccccc3C2=O)cc1`, the growth was 105% in [1]; 136% in assay [2]; 101% in assay [3]; 97.5% in [4]; 70.1% in [5]; 96.2% in assay [6]. The growth is 53.7% in assay [7]; 124% in assay [8]; 102% in [9]; 107% in assay [10]; 87% in [11]; 53.2% in assay [12]. The growth in [13] is 164%; in [14] it was 78.3%; in assay [15], 107%; in [16] it was 163%; in [19] it was 85.7%; in [17], 73.6%.
